# DRD3 antagonist – D3 dopamine receptor (human) antagonism. max response, negative = inhibition, %. 2.5% of 360,000 active. D3R cells, DiscoveRx beta-arrestin luminescence, antagonist mode; active compounds read low. P35462; in the data active means max response below about -50%; inconclusive means no clear call, values can overlap the other calls; further: on the % scale 0 is the no-effect control and ±100 the full control effect
# Target sequence (P35462 whole entry, looked up): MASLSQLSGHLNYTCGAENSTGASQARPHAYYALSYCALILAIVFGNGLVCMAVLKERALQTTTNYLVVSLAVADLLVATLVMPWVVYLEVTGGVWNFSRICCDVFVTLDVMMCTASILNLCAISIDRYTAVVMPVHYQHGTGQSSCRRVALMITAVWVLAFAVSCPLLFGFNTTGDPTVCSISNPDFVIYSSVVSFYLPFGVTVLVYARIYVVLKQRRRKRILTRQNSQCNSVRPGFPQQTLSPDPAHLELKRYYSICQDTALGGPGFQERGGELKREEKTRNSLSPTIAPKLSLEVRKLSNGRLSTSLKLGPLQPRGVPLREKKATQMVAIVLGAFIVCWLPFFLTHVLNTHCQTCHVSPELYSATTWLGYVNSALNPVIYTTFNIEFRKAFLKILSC
#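 Cells plated overnight at 1500 cells/well, then exposed to library compounds with dopamine controls for 90 minutes at 37 degrees C. DiscoveRx reagent added for 30–60 minutes at room temperature; luminescence read, quantitative HTS format.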
# D1 agonist – human D1 receptor agonism; P21728; HEK293 T-REx D1 cells, calcium flux, agonist mode; activation, % at 2 µM; 1% of 360,000 active; AID 504660; in the data active means activation above about 30%; further: 0% is about no effect
#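 Inducible HEK293 T-REx D1 cells, force-coupled to calcium signalling, were plated at 4000 cells/well with tetracycline and held overnight at 30 C. After no-wash calcium dye loading, compound-evoked calcium rise over 180 s flagged agonists.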
# D1 antag – antagonists of human D1 dopamine receptor; P21728; HEK293 TREx D1 cells, calcium flux, dopamine EC80; active compounds read low; activity change, negative = inhibition, % at 10 µM; 3.2% of 360,000 active; in the data active means activity change below about -30%; further: on the % scale 0 is the no-effect control and ±100 the full control effect
#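 Cells carrying a force-coupled, tetracycline-inducible human D1 receptor report calcium flux. Each well gets a 10 s baseline, compound with 180 s monitoring, then an EC80 dopamine stimulus with a second 180 s kinetic read.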
# D3 ag – activates the human D3 dopamine receptor. max activation, %. D3R DiscoveRx beta-arrestin cells, luminescence, 90 min. 0.58% of 410,000 active; in the data active means max activation above about 30%; further: 0% is about no effect
#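 Cells at 1500/well, incubated overnight, then treated with pinned compounds (dopamine as control) for 90 min at 37 degrees C. DiscoveRx reagent added for 30 - 60 minutes at room temperature; luminescence read.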
# D1 potentiator – potentiators of human D1 dopamine receptor; HEK293 TREx D1 cells, calcium flux, dopamine EC20 potentiation; AID 504651; potentiation, % at 10 µM; P21728; 0.036% of 360,000 active; in the data active means potentiation above about 30%; further: 0% is about no effect
# Numbers without * were called inactive; u = inconclusive; x = no result given; ! = not active in a repeat. Compounds with a hit are over-represented: about 6% of the library has one in this group of screens.
SMILES,DRD3 antagonist,D1 agonist,D1 antag,D3 ag,D1 potentiator
CCC(C)NCCCOc1cc(Cl)ccc1Cl (centres undefined),-77*,14,-16,-6,-6
Oc1ccc(/C(Cc2ccc3ccccc3n2)=N\Nc2ccccc2)c(O)c1,u,2,4,3,-3
O=C(Nc1ccc(Cl)cc1)N1CCC(c2ccccc2)C1 (centres undefined),-5,10,-33*!,-8,-10
O=C(c1ccc(CS(=O)Cc2ccccc2Cl)o1)N1CCN(c2cccc(Cl)c2)CC1 (centres undefined),20,28,-45*,-11,-17
COc1cccc(Cn2c(CNS(=O)(=O)c3ccc(F)c(Cl)c3)nc3cccnc32)c1,x,1,4,-32,0
Cc1cccc(C)c1NC(=O)CN(C)C(=O)c1ccc(-n2cncn2)c([N+](=O)[O-])c1,-68*,1,13,1,-3
COc1ccccc1N(CC(=O)NCCSc1ccccc1)S(=O)(=O)c1ccccc1,37,x,x,19,x
CN(C)C(=N)c1n[nH]nc1SCc1ccc(Cl)c(Cl)c1,-10,0,-36*,-5,-3
Cc1ccccc1NC(=O)c1sc2nc(N3CCOCC3)c3c(c2c1N)CC(C)(C)OC3,x,0,1,-6,-4
CC(=O)Nc1ccc(S(=O)(=O)NC2(C(F)(F)F)NC(=O)N(CCc3ccc(F)cc3)C2=O)cc1 (centres undefined),x,0,4,-9,1
COC(=O)c1ccccc1NC(=O)Cc1noc2ccc(C)cc12,x,-1,-21,3,-4
CC(=O)c1ccc(OCC(O)CN2CCC(C)CC2)cc1 (centres undefined),-10,2,2,-19,-5
CCCCCC(O)C=CC1C(O)CC(O)C1CC=CCCCC(=O)O (centres undefined),37,x,x,7,x
CCS(=O)(=O)c1nc(S(=O)(=O)c2ccc(C)cc2)c(N2CCC(C)CC2)s1,-9,4,-36*,0,-7
CN(C)CCn1c(=O)n(Cc2ccco2)c(=O)c2c3c(sc21)CCCCC3,-4,2,17,2,-8
S=C(Nc1ccc2nsnc2c1)NC1CCCCC1,-5,46*,-16,4,-7
Cc1coc2cc3oc(=O)c(CC(=O)NCc4cccc(Cl)c4)c(C)c3cc12,x,10,-3,14,-1
CCOC(=O)CNc1nc(Cl)nc(Nc2ccc(C)cc2)n1,1,0,-3,-8,-1
N#CC1=C(N)C(C#N)(C#N)C(c2ccncc2)C2CN(C(=O)OCc3ccccc3)CC=C12 (centres undefined),-63*,-2,-1,-14,-8
Cc1cccc2sc(N(Cc3cccnc3)C(=O)Cc3ccccc3)nc12,x,10,x,-17,0
Cc1cc(NC(=O)C2CCCC2)n(-c2nc3ccccc3[nH]2)n1,u,4,24,34*,-7
Cc1[nH]n(-c2ccccc2)c(=O)c1C(c1cccc([N+](=O)[O-])c1O)c1c(C)[nH]n(-c2ccccc2)c1=O,-70*,7,-13,-11,-6
Cc1cc(C)c2oc(-c3cccc(NC(=O)c4ccco4)c3)nc2c1,x,3,-46*,-11,1
COc1ccc2[nH]c(=O)c(CN(Cc3cccs3)C(=S)Nc3cccc(C)c3)cc2c1,0,4,-32*,1,-6
COc1cc(OC)c(N(C)C(=O)c2nn(C)c3c2CSc2ccccc2-3)cc1Cl,x,2,2,-1,-1
SMILES,DRD3 antagonist,D1 agonist,D1 antag,D3 ag,D1 potentiator
CCN1CCCC1CNC(=O)c1ccc(Sc2ccccc2Cl)c([N+](=O)[O-])c1 (centres undefined),-75*,14,2,-15,-14
COc1ccc(Cl)cc1N1CCN(CCNC(=O)Nc2ccccc2C)CC1,-131*,8,-15,-17,-10
O=C(NCC(c1cccs1)S(=O)(=O)c1cccs1)c1ccccc1 (centres undefined),x,-2,x,-8,-2
Nc1cc(CN2C(=O)c3ccccc3C2=O)cc(Cl)c1O,10,0,3,31*,2
COC(=O)c1c(NC(=O)c2c(OC)cccc2OC)sc2c1CCCC2,x,1,4,7,6
COc1ccc(NS(=O)(=O)c2cccc(C(=O)NCc3ccccc3CN3CCCC3)c2)cc1,u,17,-12,-1,-5
C=CCNC1=C(Cl)C(=O)c2ccccc2C1=O,-10,2,5,-1,-2
Cc1ccc(NC(=O)CCSc2nc(-c3ccc4c(c3)OCO4)cc(C(F)(F)F)n2)cc1,x,5,-4,-11,-4
O=C(Nc1nnc(C2=COCCO2)o1)c1ccc(Br)cc1,x,0,-34*,x,-6
O=c1cc(C(F)(F)F)c2sc(N3CCCCC3)nc2[nH]1,-57*,6,-2,2,3
CN1CCN(c2ccc(NC(=O)c3ccc([N+](=O)[O-])o3)cc2Cl)CC1,u,3,1,-17,-13
COc1ccc(N2CCN(C(=O)Cn3nc(Cc4cccnc4)c4ccccc4c3=O)CC2)cc1,x,-1,7,70*,0
COc1cc(C(=O)OCC(=O)N2CCCC2)cc(OC)c1OC,16,3,-42*,4,-4
Oc1ccc(C=NNC(=S)Nc2ccc(F)cc2)c(O)c1,27,x,x,33*,x
CCOC(=O)c1c(C)n(-c2ccccc2)c2ccc(OC(=O)c3ccc(OCC)c(OCC)c3)cc12,x,6,4,-16,0
Cc1cc(OCC(=O)Nc2ccc(N3CCN(C(=O)c4ccco4)CC3)cc2)cc(C)c1Cl,53,10,-21,55*,-1
CCSc1nnc(NC(=O)C2C3CCC(C3)C2C(=O)O)s1 (centres undefined),9,1,-3,-3,8
CCn1cc([N+](=O)[O-])c(C(=O)N2CCCC2)n1,11,1,0,32*,-1
CCN(CC)c1ccc(NC(=O)CSc2nnc(C)c(=O)[nH]2)cc1,x,0,-1,-4,-1
O=C(Cc1ccccc1)Nc1sc2c(c1C(=O)Nc1cccc(Cl)c1)CCCC2,x,7,22,x,-4
O=C(NCCNC(=O)c1ccco1)c1ccc(F)cc1,5,1,6,1,-2
O=C(O)CCN1C(=O)CC(N2C(=O)/C(=C/c3ccc(Cl)cc3)SC2=S)C1=O (centres undefined),0,0,-5,31*,1
